This is part of a sample that, as a whole, favours compounds with a hit. Of some 83,000 tested, about 20% had one in any assay.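 Growth was measured after 48 h exposure to one concentration of compound in 96-well plates. Values under 10 count as active.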 The source made the active and inactive calls.
How the values were obtained:
Test in all cases: NCI-60 one-dose screen, 48 h (100 = growth as untreated, 0 = no growth, -100 = all killed)
Details in all cases: 10 µM unless noted
[1] = system: DU-145 prostate
[2] = system: K-562 leukemia
[3] = system: MALME-3M melanoma
[4] = system: MDA-MB-231 breast
[5] = system: RXF 393 renal
[6] = system: SF-268 CNS
[7] = system: SF-295 CNS
[8] = system: SF-539 CNS
[9] = system: UACC-257 melanoma
[10] = system: M14 melanoma
[11] = system: HCT-15 colon
[12] = system: HT29 colon
[13] = system: SNB-75 CNS
[14] = system: SNB-19 CNS
[15] = system: U251 CNS
[16] = system: PC-3 prostate
[17] = system: SK-MEL-5 melanoma
[18] = system: UACC-62 melanoma
[19] = system: LOX IMVI melanoma
[20] = system: SK-MEL-28 melanoma

Measured: growth

CCOC(=O)c1c(C)[nH]c(C(=O)CCC(=O)OC)c1C
inactive: [1] 100% | [2] 102% | [3] 98.7% | [4] 115% | [5] 112% | [6] 98.3% | [7] 91.8% | [8] 100% | [9] 112% | [10] 97.5% | [11] 92.4% | [12] 86.7% | [13] 106% | [14] 106% | [15] 99.9% | [16] 81.2% | [17] 106% | [18] 101% | [19] 103% | [20] 111%

CCNCCNc1cc(-c2ccc(Cl)cc2)c(C#N)c2nc3ccccc3n12
inactive: [1] 26.4% | [14] 36% | [16] 27.2%
active: [2] -48.1% | [3] -80.2% | [4] -57.4% | [5] -82.9% | [6] -12.6% | [7] -77.6% | [8] -91.4% | [9] -79.4% | [10] -70.7% | [11] -78.5% | [12] -32.2% | [13] -76.6% | [15] -53.2% | [17] -99.4% | [18] -82.7% | [19] -77.4% | [20] -90.2%

O=C(NCCOCCOCCNc1cccc2c1C(=O)N(C1CCCNC1=O)C2=O)c1cc2c(o1)C(=O)c1ccccc1C2=O (stereo not given)
active: [1] -90.8% | [2] 9.04% | [3] -94.9% | [4] -2.54% | [5] -35.4% | [6] -9.46% | [7] -91.9% | [8] -86.2% | [9] -84.1% | [10] -52.7% | [11] -65.3% | [12] 2.43% | [13] -98.3% | [14] 3.8% | [15] -36.4% | [16] 4.67% | [17] -98.7% | [18] -81.7% | [19] -59% | [20] -28.6%

N=C(N)c1ccc(-c2ccc(-c3ccc(Cl)c(Cl)c3)o2)cc1
inactive: [3] 53.6% | [5] 60.2% | [6] 73.1% | [9] 84.5% | [10] 11.8% | [13] 78.6% | [14] 25.4% | [16] 47.4% | [17] 83.5% | [18] 93.5% | [20] 59.7%
active: [1] 3.63% | [2] -30.2% | [4] -61% | [7] -80% | [8] -89.1% | [11] -55.7% | [12] -20.3% | [15] -36.9% | [19] -96%

CCOc1ccc2nc(-c3cccc(OCC(=O)NC(C)C)c3)nc(Nc3ccc(-c4cn[nH]c4)cc3)c2c1
inactive: [6] 12.6% | [10] 11.6% | [11] 30.8% | [14] 19.4%
active: [1] 4.3% | [2] -17.1% | [3] -66% | [4] 2.7% | [5] -43.7% | [7] -47.4% | [8] -79.6% | [9] -53.7% | [12] -27.6% | [13] -62% | [15] -33.8% | [16] 0.124% | [17] -81.1% | [18] -6.26% | [19] -10.8% | [20] -71.4%

O=C(/C=C/C12c3ccccc3C(c3ccccc31)C1C(=O)NC(=O)C12)c1ccc(Cl)cc1 (stereo not given)
inactive: [6] 29.9% | [9] 25.3% | [14] 17.3% | [16] 21.7%
active: [1] 8.95% | [2] 8.8% | [3] -37.4% | [4] -24.4% | [5] -75.8% | [7] 4.52% | [8] -34.2% | [10] 8.03% | [11] -43.1% | [12] 7.13% | [13] 8.43% | [15] -10.9% | [17] -61.5% | [18] -18.3% | [19] -87.9% | [20] -32.1%

[2H]c1nc(Nc2ncc(F)c(-c3cc(F)c4nc(C)n(C(C)C)c4c3)n2)c([2H])c([2H])c1CN1CCN(C([2H])([2H])C([2H])([2H])[2H])CC1
inactive: [1] 66.2% | [2] 49.6% | [3] 79.5% | [4] 65.2% | [6] 64.5% | [7] 57.8% | [8] 72.1% | [9] 52.3% | [10] 47.5% | [11] 39.8% | [12] 34.6% | [13] 33.9% | [14] 65.5% | [15] 42.2% | [16] 44.2% | [17] 41.8% | [18] 73.3% | [19] 39.1% | [20] 70.3%
active: [5] 1.53%

O=C1C(Cl)C(c2ccccc2Cl)N1n1cnnc1 (stereo not given)
inactive: [1] 104% | [2] 102% | [3] 95.6% | [4] 94.8% | [5] 98.6% | [6] 102% | [7] 100% | [8] 85.3% | [9] 91.5% | [10] 93.1% | [11] 101% | [12] 103% | [13] 74% | [14] 93% | [15] 99.6% | [16] 88% | [17] 97.3% | [18] 94.7% | [19] 91.4% | [20] 96.4%

CC(C)n1nc(C#Cc2cccc(NC(=O)c3cccc(C(F)(F)F)c3)c2)c2c(N)ncnc21
inactive: [16] 16.4%
active: [1] -22.9% | [2] -22.6% | [3] -39% | [4] -81.9% | [5] -76.8% | [6] 3.1% | [7] -14.9% | [8] -73.9% | [9] -18.2% | [10] -44% | [11] -3.07% | [12] -11.7% | [13] -66.2% | [14] 5.79% | [15] 2.84% | [17] -61.4% | [18] -56.1% | [19] -91.8% | [20] -27.9%

NC(N)=N/N=C/c1ccc(Br)cc1
active: [2] 4.4% | [12] 9.57%
inactive: [1] 80% | [3] 45% | [4] 38.1% | [5] 70.8% | [6] 62% | [7] 48.3% | [8] 62.2% | [9] 58.6% | [10] 14.6% | [11] 23.4% | [13] 34% | [14] 35.8% | [15] 25.4% | [16] 27.8% | [17] 13.2% | [18] 36.3% | [19] 43% | [20] 58.9%

CN1C(=O)CCC(N2C(=O)c3cccc(NCCOCCOCCNC(=O)c4cc5c(o4)C(=O)c4ccccc4C5=O)c3C2=O)C1=O (stereo not given)
inactive: [2] 10.5%
active: [1] -95.3% | [3] -97.4% | [4] -3.68% | [5] -34.6% | [6] -0.714% | [7] -88.1% | [8] -80.4% | [9] -85.1% | [10] -67.2% | [11] -79% | [12] 0.328% | [13] -98.2% | [14] 1.34% | [15] -5.25% | [16] 7.64% | [17] -97% | [18] -91% | [19] -53.6% | [20] -19.9%

CC(=O)c1cc2c(o1)C(=O)c1ccccc1C2=O
active: [1] -97.8% | [2] -24.9% | [3] -97.9% | [4] -21.5% | [5] -93.8% | [6] -62.6% | [7] -93.4% | [8] -98.5% | [9] -88.5% | [10] -88.4% | [11] -77% | [12] -18.3% | [13] -98.5% | [14] -90.8% | [15] -81.2% | [16] -10.4% | [17] -96.3% | [18] -82.7% | [19] -59.3% | [20] -70.8%

CN=C1C=CC(=C(c2ccc(N(C)C)cc2)c2ccc(N(C)C)cc2)C=C1
active: [1] -6.79% | [2] 2.18% | [3] -56.6% | [4] -46.9% | [5] -50.8% | [6] -56.5% | [7] -30.4% | [8] -38.3% | [9] -43% | [10] -65.4% | [11] 7.06% | [12] -37.2% | [13] -26.7% | [14] 3.16% | [15] -57.5% | [16] 2.74% | [17] -98.5% | [18] -50.2% | [19] -59.3% | [20] -44.9%

CN1C[C@@H](c2ccc(Cl)cc2)[C@]2(NC(=S)N(c3ccccc3)C2=O)[C@@]12C(=O)NC1C=CC(Br)=C[C@H]12 (stereo not given in full)
inactive: [1] 85% | [2] 34.8% | [3] 108% | [4] 60.8% | [5] 68.4% | [6] 58.1% | [7] 80.6% | [8] 84.8% | [9] 71.4% | [10] 39.4% | [11] 73.5% | [12] 61.5% | [13] 69.6% | [14] 86.2% | [15] 72.5% | [16] 28.1% | [17] 64% | [18] 74.3% | [19] 75.5% | [20] 95.4%
